Experimental data: PMC5540273 (PLoS ONE, 2017)

Legend:
[1] = tested on: T1, YSK4
T1 construct: gene MAP3K19

[2] = tested on: AAK1; settings: concentration: 1 μM, replicates: in singlicate; n = 1
[3] = tested on: ABL1-nonphosphorylated; settings: concentration: 1 μM, replicates: in singlicate; n = 1
[4] = tested on: ABL1-phosphorylated; settings: concentration: 1 μM, replicates: in singlicate; n = 1
[5] = tested on: ABL2; settings: concentration: 1 μM, replicates: in singlicate; n = 1
[6] = tested on: ACVR1B; settings: concentration: 1 μM, replicates: in singlicate; n = 1
[7] = tested on: ACVR1; settings: concentration: 1 μM, replicates: in singlicate; n = 1
[8] = tested on: ACVR2A; settings: concentration: 1 μM, replicates: in singlicate; n = 1
[9] = tested on: ACVR2B; settings: concentration: 1 μM, replicates: in singlicate; n = 1
[10] = tested on: ACVRL1; settings: concentration: 1 μM, replicates: in singlicate; n = 1
[11] = tested on: T2, ADCK3; settings: concentration: 1 μM, replicates: in singlicate; n = 1
T2 construct: gene CABC1

[12] = tested on: ADCK4; settings: concentration: 1 μM, replicates: in singlicate; n = 1
[13] = tested on: AKT1; settings: concentration: 1 μM, replicates: in singlicate; n = 1
[14] = tested on: AKT2; settings: concentration: 1 μM, replicates: in singlicate; n = 1
[15] = tested on: AKT3; settings: concentration: 1 μM, replicates: in singlicate; n = 1
[16] = tested on: ALK; settings: concentration: 1 μM, replicates: in singlicate; n = 1
[17] = tested on: T3, p38-alpha
T3 construct: gene MAPK14

[18] = tested on: T4, p38-beta
T4 construct: gene MAPK11

[19] = tested on: ZAK
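Throughout, for %Inh: KINOMEscan kinase panel screen.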
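Throughout, for Kd: kd values determined as follow-up on hits from a single-replicate KINOMEscan panel screen.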

Structure (SMILES) | Kd [1] | %Inh [2] | %Inh [3] | %Inh [4] | %Inh [5] | %Inh [6] | %Inh [7] | %Inh [8] | %Inh [9] | %Inh [10] | %Inh [11] | %Inh [12] | %Inh [13] | %Inh [14] | %Inh [15] | %Inh [16] | Kd [17] | Kd [18] | Kd [19]
O=C(Nc1n[nH]c2nc(-c3cccs3)c(Br)cc12)C1CC1 [SB-735297] | 200 nM | 10% | 52% | 30% | 0% | 0% | 27% | 0% | 0% | 0% | 0% | 0% | 0% | 0% | 0% | 0% |  |  | 
CCn1c(-c2c(N)noc2C)nc2cnccc21 [SB-737856] |  | 0% | 0% | 13% | 13% | 0% | 21% | 0% | 0% | 0% | 23% | 24% | 0% | 18% | 0% | 35% |  |  | 
Fc1ccc(-c2nc[nH]c2-c2ccncc2)cc1 [SB-217360] |  | 0% | 4% | 33% | 0% | 13% | 0% | 5% | 50% | 0% | 0% | 18% | 4% | 0% | 0% | 10% | 67 nM |  | 
Cc1cnc(N)c(/C=C/c2cncc(C(=O)NCCc3ccc(Cl)cc3Cl)c2)c1.Cl [GSK190937] |  | 19% | 39% | 0% | 11% | 0% | 0% | 0% | 0% | 0% | 25% | 13% | 0% | 0% | 0% | 0% |  |  | 
CNCc1ccc2nc(NC(=O)c3ccc(C(C)(C)C)cc3)cn2c1 |  | 0% | 13% | 12% | 1% | 0% | 2% | 0% | 0% | 7% | 0% | 13% | 5% | 8% | 17% | 16% | > 10000 nM |  | 
COc1ccc(CSc2nnc(-c3ccc4c(c3)CCO4)o2)cc1 |  | 8% | 28% | 0% | 8% | 0% | 0% | 0% | 0% | 0% | 0% | 0% | 0% | 0% | 0% | 0% |  |  | 
Cc1nccc(-c2c(-c3ccc(F)cc3)ncn2CCCN2CCOCC2)n1.Cl [SB-282975] |  | 0% | 26% | 0% | 22% | 36% | 5% | 53% | 7% | 19% | 37% | 0% | 28% | 0% | 0% | 9% |  |  | 
O=C(Nc1n[nH]c2cc(-c3ccsc3)ccc12)C1CC1 [SB-732932] | 120 nM | 56% | 47% | 11% | 18% | 21% | 28% | 26% | 45% | 0% | 0% | 0% | 0% | 21% | 9% | 9% |  |  | 
Cc1ccc(NC(=O)Nc2ccc(Cl)c(C(F)(F)F)c2)cc1-c1ccc(C(=O)Nc2ccncc2)cc1 [GSK1398470] |  | 3% | 1% | 0% | 34% | 5% | 1% | 0% | 0% | 0% | 14% | 2% | 0% | 16% | 0% | 0% | 310 nM | 90 nM | 
COc1cccc(CNC(=O)NC2CCN(c3ccnc(Nc4ccc(F)cc4)n3)C2)c1 (stereo not drawn) [GSK1379723] |  | 6% | 0% | 1% | 8% | 0% | 10% | 0% | 0% | 0% | 10% | 35% | 0% | 12% | 0% | 43% |  |  | > 10000 nM
Cc1ccccc1-c1cc(-c2c[nH]nc2-c2ccccn2)ccn1 [GW680061] |  | 0% | 0% | 0% | 17% | 0% | 9% | 0% | 0% | 0% | 1% | 12% | 0% | 3% | 0% | 22% | 130 nM |  | 
Nc1cccc(-c2ccc3c(N)n[nH]c3c2)n1 [GSK2192730] | 130 nM | 56% | 10% | 0% | 0% | 0% | 0% | 0% | 9% | 0% | 1% | 0% | 0% | 0% | 0% | 21% |  |  | 
CS(=O)(=O)CCNCc1nc(-c2ccc3ncnc(Nc4ccc(OCc5ccccc5)c(Cl)c4)c3c2)cs1.Cl [GW582764] |  | 0% | 0% | 0% | 21% | 0% | 0% | 17% | 0% | 0% | 9% | 45% | 0% | 31% | 0% | 35% |  |  | 
